Measured values: PubChem BioAssay (EPA / NIEHS)
Values joined by “and” are separate entries in the source; they are usually repeats but may differ in a detail not shown here. Equal values may be shown once. Some structures have more than one record in an assay (separate samples or runs), and their calls can disagree. Active and inactive are the calls of the source. The calls were made as follows: active = hit-call score of the fitted dose curve at least 0.9, where 1 is the maximum; inactive = score below 0.9.

Key:
[1] = read-out: Interleukin-1 alpha (IL1a), IL1A (gene 3552); test: BSK_KF3CT_IL1a: BioMAP Diversity Plus: KF3CT Assay for Interleukin-1 alpha (IL1a) Biomarker Activity (AID 2283070); settings: primary human keratinocytes with fibroblasts; actives raise or lower the signal
In short: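 Primary skin co-culture (keratinocytes, foreskin fibroblasts), 24 h exposure; ELISA for IL-1a; bidirectional curve fit vs DMSO.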

[2] = read-out: TIMP metallopeptidase inhibitor 2 (TIMP2), TIMP2 (gene 7077); test: BSK_KF3CT_TIMP2: BioMAP Diversity Plus: KF3CT Assay for TIMP metallopeptidase inhibitor 2 (TIMP2) Biomarker Activity (AID 2283071); settings: primary human keratinocytes with fibroblasts; actives raise or lower the signal
In short: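 Chemicals were dosed onto human skin primary co-cultures of keratinocytes and foreskin fibroblasts, and TIMP-2 was measured by ELISA after 24 hours. Activity in either direction was fitted relative to DMSO.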

[3] = read-out: Transforming growth factor beta 1 (TGFb1), TGFB1 (gene 7040); test: BSK_KF3CT_TGFb1: BioMAP Diversity Plus: KF3CT Assay for Transforming growth factor beta 1 (TGFb1) Biomarker Activity (AID 2283072); settings: primary human keratinocytes with fibroblasts; actives raise or lower the signal
In short: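 KF3CT co-culture (keratinocytes + fibroblasts), 24 h exposure → TGF-b1 ELISA → bidirectional fit, DMSO = baseline. Parallel SRB total-protein staining (0.1% SRB, 10% TCA fixation, 560 nm) for cytotoxicity.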

[4] = read-out: C-C motif chemokine 2 (Homo sapiens) (UniProt P13500); test: BSK_KF3CT_MCP1: BioMAP Diversity Plus: KF3CT Assay for Monocyte Chemoattractant Protein 1 (MCP1/CCL2) Biomarker Activity (AID 2283073); settings: primary human keratinocytes with fibroblasts; actives raise or lower the signal
In short: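 KF3CT skin co-culture (keratinocytes/foreskin fibroblasts), 24 h post-dose; MCP-1 by ELISA; gain/loss of signal fit bidirectionally vs DMSO baseline.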

[5] = read-out: Matrix Metallopeptidase 9 (MMP9), MMP9 (gene 4318); test: BSK_KF3CT_MMP9: BioMAP Diversity Plus: KF3CT Assay for Matrix Metallopeptidase 9 (MMP9) Biomarker Activity (AID 2283074); settings: primary human keratinocytes with fibroblasts; actives raise or lower the signal;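 as to AC50: MMP9 protein level quantified by ELISA in the co-culture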
In short: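 ELISA read-out of MMP-9 at 24 h post-dosing in a co-culture of human skin keratinocytes and foreskin fibroblasts. Gain or loss of signal was fitted in both directions against DMSO.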

[6] = read-out: urokinase plasminogen activator (uPA), PLAU (gene 5328); test: BSK_KF3CT_uPA: BioMAP Diversity Plus: KF3CT Assay for urokinase plasminogen activator (uPA) Biomarker Activity (AID 2283075); settings: primary human keratinocytes with fibroblasts; actives raise or lower the signal
In short: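 Skin co-culture (keratinocytes + foreskin fibroblasts), human primary; 24 h post-dose; uPA by ELISA; gain/loss fit vs DMSO baseline.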

CD40, CD40 (gene 958) = test: BSK_LPS_CD40: BioMAP Diversity Plus: LPS Assay for CD40 Biomarker Activity (AID 2283076); settings: primary human HUVEC with PBMC; actives raise or lower the signal
In short: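 ELISA readout of CD40 in HUVEC/PBMC co-culture (BSK_LPS system), 24 h post-dosing; bidirectional curve fit, DMSO baseline; parallel SRB total-protein staining for cytotoxicity.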

[7] = read-out: E-selectin (Homo sapiens) (UniProt P16581); test: BSK_LPS_Eselectin: BioMAP Diversity Plus: LPS Assay for Eselectin Biomarker Activity (AID 2283077); settings: primary human HUVEC with PBMC; actives raise or lower the signal
In short: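 ELISA readout of E-selectin, 24 h post-dose, HUVEC + PBMC co-culture (LPS system). Gain or loss of signal vs DMSO baseline, bidirectional fit.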

[8] = read-out: Interleukin-8 (IL8), CXCL8 (gene 3576); test: BSK_LPS_IL8: BioMAP Diversity Plus: LPS Assay for Interleukin-8 (IL8) Biomarker Activity (AID 2283078); settings: primary human HUVEC with PBMC; actives raise or lower the signal
In short: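 HUVEC + PBMC co-culture, LPS-activated; test chemicals dosed, IL-8 read by ELISA at 24 h. Bidirectional curve fit vs DMSO baseline (gain or loss of signal).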

[9] = BSK_LPS_SRB: Viability Assessment in the BioMAP Diversity Plus: LPS Assay (AID 2283079); settings: primary human HUVEC with PBMC;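 also: total protein by sulforhodamine B absorbance as a cytotoxicity measure; measured one day after compound addition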
In short: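 HUVEC + PBMC co-culture, LPS-stimulated; compound 24 h. 10% TCA fix, 0.1% SRB stain, A560. Bidirectional fit vs DMSO.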

Sequence of E-selectin (Homo sapiens) (P16581 whole entry, looked up): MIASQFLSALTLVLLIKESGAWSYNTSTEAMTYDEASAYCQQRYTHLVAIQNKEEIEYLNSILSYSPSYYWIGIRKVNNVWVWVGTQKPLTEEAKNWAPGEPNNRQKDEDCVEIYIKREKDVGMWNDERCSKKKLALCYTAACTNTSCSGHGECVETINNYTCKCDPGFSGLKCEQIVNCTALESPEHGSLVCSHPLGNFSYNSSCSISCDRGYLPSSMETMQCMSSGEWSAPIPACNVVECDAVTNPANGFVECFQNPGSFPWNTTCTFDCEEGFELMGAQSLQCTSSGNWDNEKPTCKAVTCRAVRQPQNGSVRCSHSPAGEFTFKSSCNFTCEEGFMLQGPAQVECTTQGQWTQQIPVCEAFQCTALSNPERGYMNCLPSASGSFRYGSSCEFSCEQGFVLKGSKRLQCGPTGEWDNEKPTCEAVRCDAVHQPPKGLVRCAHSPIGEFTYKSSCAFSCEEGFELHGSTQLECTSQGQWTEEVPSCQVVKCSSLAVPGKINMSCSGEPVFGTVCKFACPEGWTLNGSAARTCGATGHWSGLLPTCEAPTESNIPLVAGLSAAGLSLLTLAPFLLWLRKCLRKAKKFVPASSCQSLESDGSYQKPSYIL

Compound: C=CC(=O)OCCCCCCOC(=O)C=C
- AC50 [1]: 11.3 µM (active)
- AC50 [2]: 20 µM (active)
- AC50 [3]: 3.97 µM (active)
- outcome [4]: inactive
- AC50 [5]: 12.5 µM (active)
- AC50 [6]: 20 µM (active)
- AC50 (CD40, CD40 (gene 958)): 7.82 µM (active)
- AC50 [7]: 9.18 µM (active)
- AC50 [8]: 4.79 µM (active)

Compound: CCCCCCCO
- outcome [1]: inactive
- outcome [2]: inactive
- outcome [3]: inactive
- outcome [4]: inactive
- outcome [5]: inactive
- outcome [6]: inactive
- outcome (CD40, CD40 (gene 958)): inactive
- outcome [7]: inactive
- outcome [8]: inactive
- outcome [9]: inactive

Compound: CCOC(=O)/C=C\C(=O)OCC
- outcome [1]: inactive
- outcome [2]: inactive
- outcome [3]: inactive
- AC50 [4]: 3.97 µM (active)
- outcome [5]: inactive
- outcome [6]: inactive
- outcome [7]: inactive
- outcome [8]: inactive

Compound: O=C1CCCCCCCCCCC1
- outcome [1]: inactive
- outcome [2]: inactive
- outcome [3]: inactive
- outcome [4]: inactive
- outcome [5]: inactive
- outcome [6]: inactive
- outcome [7]: inactive
- outcome [8]: inactive

Compound: C=CC(=O)OCC(C)OCC(C)OCC(C)OC(=O)C=C (stereo not drawn)
- AC50 [1]: 20 µM (active)
- outcome [2]: inactive
- outcome [3]: inactive
- AC50 [4]: 10.4 µM (active)
- AC50 [5]: 14.7 µM (active)
- AC50 [6]: 20 µM (active)
- AC50 [7]: 9.34 µM (active)
- AC50 [8]: 11.9 µM (active)

Compound: Cc1ccc([N+](=O)[O-])cc1N
- outcome [1]: inactive
- outcome [2]: inactive
- outcome [3]: inactive
- outcome [4]: inactive
- outcome [5]: inactive
- outcome [6]: inactive
- outcome (CD40, CD40 (gene 958)): inactive
- outcome [7]: inactive
- outcome [8]: inactive
- outcome [9]: inactive

Compound: C=CCCCCCCCCC=O
- outcome [1]: inactive
- outcome [2]: inactive
- outcome [3]: inactive
- outcome [4]: inactive
- outcome [5]: inactive
- outcome [6]: inactive
- outcome (CD40, CD40 (gene 958)): inactive
- outcome [7]: inactive
- outcome [8]: inactive

Compound: C1CNCCN1
- outcome [1]: inactive
- outcome [2]: inactive
- outcome [3]: inactive
- outcome [4]: inactive
- outcome [5]: inactive
- outcome [6]: inactive
- outcome [7]: inactive
- outcome [8]: inactive

Compound: Oc1c(Cl)cc(Cl)c(Cl)c1Cl
- outcome [1]: inactive
- AC50 [2]: 11.4 µM (active)
- AC50 [3]: 20 µM (active)
- AC50 [4]: 20 µM (active)
- AC50 [5]: 20 µM (active)
- outcome [6]: inactive
- AC50 [7]: 30.7 µM (active)
- outcome [8]: inactive

Compound: CC(C)c1cccc(C(C)C)c1N
- outcome [1]: inactive
- outcome [2]: inactive
- outcome [3]: inactive
- outcome [4]: inactive
- outcome [5]: inactive
- outcome [6]: inactive
- outcome [7]: inactive
- outcome [8]: inactive

Compound: Cc1c(O)cccc1O
- outcome [1]: inactive
- outcome [2]: inactive
- outcome [3]: inactive
- outcome [4]: inactive
- outcome [5]: inactive
- outcome [6]: inactive
- outcome [7]: inactive
- outcome [8]: inactive

Compound: CC1=CC=C(C(C)C)CC1
- outcome [1]: inactive
- outcome [2]: inactive
- outcome [3]: inactive
- outcome [4]: inactive
- outcome [5]: inactive
- outcome [6]: inactive
- outcome [7]: inactive
- outcome [8]: inactive

Compound: CCCCCC1=CCCC1=O
- outcome [1]: inactive
- outcome [2]: inactive
- outcome [3]: inactive
- outcome [4]: inactive
- outcome [5]: inactive
- outcome [6]: inactive
- outcome (CD40, CD40 (gene 958)): inactive
- outcome [7]: inactive
- outcome [8]: inactive

Compound: CC(Cl)COP(=O)(OCC(C)Cl)OCC(C)Cl (stereo not drawn)
- outcome [1]: inactive
- outcome [2]: inactive
- outcome [3]: inactive
- outcome [4]: inactive
- outcome [5]: inactive
- outcome [6]: inactive
- outcome [7]: inactive
- outcome [8]: inactive

Compound: C=CC(=O)NCOCCCC
- outcome [1]: inactive
- outcome [2]: inactive
- outcome [3]: inactive
- outcome [4]: inactive
- outcome [5]: inactive
- outcome [6]: inactive
- outcome (CD40, CD40 (gene 958)): inactive
- outcome [7]: inactive
- outcome [8]: inactive
- outcome [9]: inactive

Compound: CCc1cccc(C)c1N(C(=O)CS(=O)(=O)O)C(C)COC (stereo not drawn)
- outcome [1]: inactive
- outcome [2]: inactive
- outcome [3]: inactive
- outcome [4]: inactive
- outcome [5]: inactive
- outcome [6]: inactive
- outcome (CD40, CD40 (gene 958)): inactive
- outcome [7]: inactive
- outcome [8]: inactive

Compound: C=CC(=O)OCCCCCCCC(C)C
- outcome [1]: inactive
- outcome [2]: inactive
- outcome [3]: inactive
- outcome [4]: inactive
- outcome [5]: inactive
- outcome [6]: inactive
- outcome (CD40, CD40 (gene 958)): inactive
- outcome [7]: inactive
- outcome [8]: inactive

Compound: CCNc1nc(NC(C)(C)C)nc(OC)n1
- outcome [1]: inactive
- outcome [2]: inactive
- outcome [3]: inactive
- outcome [4]: inactive
- outcome [5]: inactive
- outcome [6]: inactive
- outcome (CD40, CD40 (gene 958)): inactive
- outcome [7]: inactive
- outcome [8]: inactive
- outcome [9]: inactive

Compound: CC(c1cc(C(C)(C)C)cc(C(C)(C)C)c1O)c1cc(C(C)(C)C)cc(C(C)(C)C)c1O
- outcome [1]: inactive
- outcome [2]: inactive
- outcome [3]: inactive
- outcome [4]: inactive
- outcome [5]: inactive
- outcome [6]: inactive
- outcome [7]: inactive
- outcome [8]: inactive

Compound: c1ccc2c(c1)[nH]c1ccccc12
- outcome [1]: inactive
- outcome [2]: inactive
- outcome [3]: inactive
- outcome [4]: inactive
- outcome [5]: inactive
- outcome [6]: inactive
- outcome (CD40, CD40 (gene 958)): inactive
- outcome [7]: inactive
- AC50 [8]: 0.017 µM (active)
- outcome [8]: inactive
- outcome [9]: inactive

Compound: C=CC(=O)NC(C)(C)C
- outcome [1]: inactive
- outcome [2]: inactive
- outcome [3]: inactive
- outcome [4]: inactive
- outcome [5]: inactive
- outcome [6]: inactive
- outcome (CD40, CD40 (gene 958)): inactive
- outcome [7]: inactive
- outcome [8]: inactive

Compound: CCCCCCCCCCCC(C)=O
- outcome [1]: inactive
- AC50 [2]: 3.97 µM (active)
- outcome [3]: inactive
- AC50 [4]: 31.5 µM (active)
- outcome [5]: inactive
- outcome [6]: inactive
- AC50 [7]: 23.9 µM (active)
- outcome [8]: inactive

Compound: COc1ccc(C(=O)/C(Br)=C\C(=O)O)cc1
- AC50 [1]: 20 µM (active) and 24.8 µM (active)
- AC50 [2]: 20 µM (active)
- AC50 [3]: 20 µM (active) and 6.52 µM (active)
- AC50 [4]: 33 µM (active) and 35 µM (active)
- AC50 [5]: 25.6 µM (active) and 23.3 µM (active)
- AC50 [6]: 31.7 µM (active)
- outcome [6]: inactive
- AC50 [7]: 25.3 µM (active) and 30.3 µM (active)
- AC50 [8]: 20 µM (active)

Compound: Nc1ccc(C(=O)O)cc1
- outcome [1]: inactive
- outcome [2]: inactive
- outcome [3]: inactive
- outcome [4]: inactive
- outcome [5]: inactive
- outcome [6]: inactive
- outcome (CD40, CD40 (gene 958)): inactive
- outcome [7]: inactive
- outcome [8]: inactive

Compound: CCCCCCOC(=O)CCCCC(=O)OCCCCCC
- outcome [1]: inactive
- outcome [2]: inactive
- outcome [3]: inactive
- outcome [4]: inactive
- outcome [5]: inactive
- outcome [6]: inactive
- outcome [7]: inactive
- outcome [8]: inactive

Compound: CCOC(=O)C1=NOC(c2ccccc2)(c2ccccc2)C1
- outcome [1]: inactive
- outcome [2]: inactive
- AC50 [3]: 0.113 µM (active)
- outcome [4]: inactive
- outcome [5]: inactive
- outcome [6]: inactive
- outcome (CD40, CD40 (gene 958)): inactive
- outcome [7]: inactive
- outcome [8]: inactive

Compound: CCC1(C)C(=O)N(Cl)C(=O)N1Cl (stereo not drawn)
- outcome [1]: inactive
- outcome [2]: inactive
- outcome [3]: inactive
- outcome [4]: inactive
- outcome [5]: inactive
- outcome [6]: inactive
- outcome (CD40, CD40 (gene 958)): inactive
- outcome [7]: inactive
- outcome [8]: inactive
- outcome [9]: inactive

Compound: CCOC(=O)C1=NN(c2ccc(Cl)cc2Cl)C(C)(C(=O)OCC)C1 (stereo not drawn)
- outcome [1]: inactive
- outcome [2]: inactive
- outcome [3]: inactive
- outcome [4]: inactive
- outcome [5]: inactive
- outcome [6]: inactive
- outcome (CD40, CD40 (gene 958)): inactive
- outcome [7]: inactive
- outcome [8]: inactive
- outcome [9]: inactive
